Measurements published in PubChem BioAssay AID1159580 (chemical genetic matrix, 2015).
Screen size: about 5,500 compounds; about 2,000 (36%) were called active. Inconclusive results (about 18%) are left out. Cut-off read from the data, not from the text of the source: active = normalized growth mostly below about 0.91 (no sharp cut-off); inconclusive = no clear call, values can overlap the other calls; inactive = mostly above about 0.92. The list shows a part of the results. Where a SMILES comes first, the peptide text is derived from it. Bridges are numbered along the chain shown (N, C = ends). [ ]: non-standard residue; d: D form. The star is where a group is joined. Octanoyl(6-Me) = CCC(C)CCCCC(=O)*; Dab = NCC[CH](N)C(=O)O

Test: chemical genetic growth profiling, strain panel (AID 1159580);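 note: tested at 20 µM; growth read once vehicle control cultures reached saturation at 30 °C; 1 = growth at the plate median or of vehicle wells; lower values mean less growth of the strain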
Details: growth OD

Measured: normalized growth

CCC(C)CCCCC(=O)NC(CCN)C(=O)NC(C(=O)NC(CCN)C(=O)NC1CCNC(=O)C(C(C)O)NC(=O)C(CCN)NC(=O)C(CCN)NC(=O)C(CC(C)C)NC(=O)C(Cc2ccccc2)NC(=O)C(CCN)NC1=O)C(C)O (configuration not stated) ({Octanoyl(6-Me)}-[Dab]T[Dab][Dab][Dab]FL[Dab][Dab]T; lactam 4-C; configuration not given here)
inactive: S. cerevisiae deletion strains, locus YJR075W, strain HOC1, active compounds read low 0.997 | S. cerevisiae deletion strains, locus YKL009W, strain mrt4, active compounds read low 0.99 | S. cerevisiae deletion strains, locus YKL068W, active compounds read low 1 | S. cerevisiae deletion strains, locus YKL085W, strain MDH1 (second series), active compounds read low 0.998 | S. cerevisiae deletion strains, locus YKL085W, strain MDH1, active compounds read low 0.998 | S. cerevisiae deletion strains, locus YKL160W, strain elf1, active compounds read low 0.97 | S. cerevisiae deletion strains, locus YKL190W, strain CNB1, active compounds read low 0.991 | S. cerevisiae deletion strains, locus YKR001C, strain vps1, active compounds read low 0.987 | S. cerevisiae deletion strains, locus YKR026C, strain gcn3, active compounds read low 1 | S. cerevisiae deletion strains, locus YKR091W, strain srl3, active compounds read low 1.01 | S. cerevisiae deletion strains, locus YLL001W, strain dnm1, active compounds read low 0.989 | S. cerevisiae deletion strains, locus YLL026W, active compounds read low 1.02 | S. cerevisiae deletion strains, locus YLL041C, strain sdh2, active compounds read low 0.995 | S. cerevisiae deletion strains, locus YLR027C, strain aat2, active compounds read low 0.988 | S. cerevisiae deletion strains, locus YLR039C, strain RIC1, active compounds read low 1.04 | S. cerevisiae deletion strains, locus YLR058C, strain SHM2, active compounds read low 1 | S. cerevisiae deletion strains, locus YLR102C, strain apc9, active compounds read low 1.01 | S. cerevisiae deletion strains, locus YLR113W, strain HOG1, active compounds read low 0.986 | S. cerevisiae deletion strains, locus YLR221C, strain rsa3, active compounds read low 0.988 | S. cerevisiae deletion strains, locus YLR258W, strain gsy2, active compounds read low 0.978 | S. cerevisiae deletion strains, locus YLR262C, strain YPT6 (second series), active compounds read low 1.04 | S. cerevisiae deletion strains, locus YLR262C, strain YPT6, active compounds read low 1.05 | S. cerevisiae deletion strains, locus YLR268W, strain sec22, active compounds read low 1.05 | S. cerevisiae deletion strains, locus YLR320W, strain mms22, active compounds read low 0.957 | S. cerevisiae deletion strains, locus YLR330W, strain CHS5, active compounds read low 1 | S. cerevisiae deletion strains, locus YLR342W, strain FKS1 (second series), active compounds read low 0.95 | S. cerevisiae deletion strains, locus YLR342W, strain FKS1, active compounds read low 0.995 | S. cerevisiae deletion strains, locus YLR357W, strain rsc2, active compounds read low 0.968 | S. cerevisiae deletion strains, locus YLR370C, strain arc18, active compounds read low 0.979 | S. cerevisiae deletion strains, locus YLR371W, strain rom2, active compounds read low 1.01 | S. cerevisiae deletion strains, locus YLR384C, strain iki3, active compounds read low 0.981 | S. cerevisiae deletion strains, locus YLR418C, strain cdc73, active compounds read low 1.02 | S. cerevisiae deletion strains, locus YML016C, strain PPZ1, active compounds read low 0.992 | S. cerevisiae deletion strains, locus YML032C, strain rad52, active compounds read low 1.02 | S. cerevisiae deletion strains, locus YML120C, strain ndi1, active compounds read low 0.985 | S. cerevisiae deletion strains, locus YML124C, strain tub3, active compounds read low 1.01 | S. cerevisiae deletion strains, locus YMR058W, strain fet3, active compounds read low 0.984 | S. cerevisiae deletion strains, locus YMR078C, strain ctf18, active compounds read low 1.01 | S. cerevisiae deletion strains, locus YMR125W, strain sto1, active compounds read low 0.993 | S. cerevisiae deletion strains, locus YMR129W, active compounds read low 1 | S. cerevisiae deletion strains, locus YMR205C, strain PFK2, active compounds read low 0.957 | S. cerevisiae deletion strains, locus YMR223W, strain ubp8, active compounds read low 0.975 | S. cerevisiae deletion strains, locus YMR231W, strain pep5, active compounds read low 1 | S. cerevisiae deletion strains, locus YMR263W, strain SAP30, active compounds read low 1.02 | S. cerevisiae deletion strains, locus YMR307W, strain GAS1, active compounds read low 0.984 | S. cerevisiae deletion strains, locus YNL067W, strain RPL9B, active compounds read low 1.01 | S. cerevisiae deletion strains, locus YNL071W, strain lat1, active compounds read low 1.02 | S. cerevisiae deletion strains, locus YNL128W, strain TEP1, active compounds read low 0.982 | S. cerevisiae deletion strains, locus YNL153C, strain GIM3, active compounds read low 1.02 | S. cerevisiae deletion strains, locus YNL183C, strain NPR1, active compounds read low 0.944 | S. cerevisiae deletion strains, locus YNL209W, strain ssb2, active compounds read low 1 | S. cerevisiae deletion strains, locus YNL233W, strain BNI4, active compounds read low 0.992 | S. cerevisiae deletion strains, locus YNL248C, strain rpa49, active compounds read low 0.989 | S. cerevisiae deletion strains, locus YNL250W, strain rad50, active compounds read low 0.996 | S. cerevisiae deletion strains, locus YNL271C, strain bni1, active compounds read low 1.01 | S. cerevisiae deletion strains, locus YNL298W, strain CLA4, active compounds read low 0.997 | S. cerevisiae deletion strains, locus YNL307C, strain MCK1, active compounds read low 1.01 | S. cerevisiae deletion strains, locus YNL322C, strain KRE1 (second series), active compounds read low 0.976 | S. cerevisiae deletion strains, locus YNL322C, strain KRE1, active compounds read low 0.991 | S. cerevisiae deletion strains, locus YNR049C, strain mso1, active compounds read low 0.997 | S. cerevisiae deletion strains, locus YNR052C, strain pop2, active compounds read low 0.979 | S. cerevisiae deletion strains, locus YOL006C, strain TOP1, active compounds read low 0.992 | S. cerevisiae deletion strains, locus YOL012C, strain htz1 1.19 | S. cerevisiae deletion strains, locus YOL147C, strain pex11, active compounds read low 1.01 | S. cerevisiae deletion strains, locus YOR001W, strain rrp6, active compounds read low 0.97 | S. cerevisiae deletion strains, locus YOR061W, strain CKA2, active compounds read low 0.991 | S. cerevisiae deletion strains, locus YOR069W, strain VPS5, active compounds read low 1 | S. cerevisiae deletion strains, locus YOR070C, strain gyp1, active compounds read low 0.995 | S. cerevisiae deletion strains, locus YOR080W, strain dia2, active compounds read low 0.991 | S. cerevisiae deletion strains, locus YOR083W, strain WHI5, active compounds read low 0.97 | S. cerevisiae deletion strains, locus YOR106W, strain vam3, active compounds read low 0.987 | S. cerevisiae deletion strains, locus YOR136W, strain idh2, active compounds read low 1 | S. cerevisiae deletion strains, locus YOR144C, strain elg1, active compounds read low 1 | S. cerevisiae deletion strains, locus YOR184W, strain ser1, active compounds read low 1.01 | S. cerevisiae deletion strains, locus YOR231W, strain MKK1, active compounds read low 0.978 | S. cerevisiae deletion strains, locus YOR265W, strain rbl2, active compounds read low 0.986 | S. cerevisiae deletion strains, locus YOR270C, strain vph1, active compounds read low 0.963 | S. cerevisiae deletion strains, locus YOR290C, strain snf2, active compounds read low 0.963 | S. cerevisiae deletion strains, locus YOR316C, strain cot1, active compounds read low 1 | S. cerevisiae deletion strains, locus YPL051W, strain arl3, active compounds read low 0.963 | S. cerevisiae deletion strains, locus YPL055C, strain LGE1, active compounds read low 0.994 | S. cerevisiae deletion strains, locus YPL078C, strain atp4, active compounds read low 0.972 | S. cerevisiae deletion strains, locus YPL106C, strain sse1, active compounds read low 0.956 | S. cerevisiae deletion strains, locus YPL240C, strain hsp82, active compounds read low 0.981 | S. cerevisiae deletion strains, locus YPL241C, strain CIN2, active compounds read low 1 | S. cerevisiae deletion strains, locus YPL256C, strain CLN2, active compounds read low 0.994 | S. cerevisiae deletion strains, locus YPR119W, strain clb2, active compounds read low 0.999 | S. cerevisiae deletion strains, locus YPR141C, strain kar3, active compounds read low 1.01 | S. cerevisiae deletion strains, locus YPR163C, strain tif3, active compounds read low 1.02 | S. cerevisiae deletion strains, locus YPR167C, strain met16, active compounds read low 1 | S. cerevisiae deletion strains, strain wtn01, active compounds read low 1.01 | S. cerevisiae strains, strain wild type, active compounds read low 0.99
